TGFb inhibitor: blocks TGF-b signaling; HepG2 CAGA-GFP TGF-b/SMAD3 reporter, GFP fluorescence, 18 h; TGF-beta stimulated, 500 pg/mL final; Potency, µM (series often up to 46.1 µM), for the others: at the highest dose activity, negative = inhibition, most hits filed as inhibitors; 410,000 compounds, 1.2% hits; AID 588855; further: on the % scale 0 is the no-effect control and ±100 the full control effect; nearly all actives have a fitted effect of over 65% in size
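Cell-based qHTS in HEPG2 carrying a CAGA-GFP Smad reporter; compounds added before 500 pg/mL final TGF-beta, 18 h incubation at 37 degrees C, GFP fluorescence quantified per cell by imaging cytometry.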
S2 tox: cell viability loss in ATXN counter-screen; AID 651635; Potency, µM (series often up to 56.7 µM), actives largely listed as cytotoxic; 400,000 compounds, 0.49% hits; S2 cells (HEK-293 line with an ATXN2-luciferase reporter) viability, CellTiter-Fluor protease fluorescence, 24 h; further: nearly all actives have a fitted effect of over 40% in size
DT40 TDP1 CPT: growth inhibition of DT40 Tdp1-/-;hTDP1 cells with camptothecin (screen for TDP1 inhibitors). chicken DT40 Tdp1-/-;hTDP1 cells + 20 nM CPT, ATP luminescence, 48 h. 420,000 compounds, 12% hits. Potency, µM (top dose mostly 46.2 µM), for the others: top-dose activity change, negative = growth inhibition, actives largely listed as inhibitors; further: on the % scale 0 is the no-effect control and ±100 the full control effect; nearly all actives have a fitted effect of over 55% in size
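Chicken DT40 Tdp1-/- cells complemented with human TDP1, 400 cells/well, exposed to compounds plus 20 nM camptothecin for at least 48 h at 37 C; viability read as ATP content by CellTiter-Glo luminescence.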
TDP1 cell noCPT: qHTS for Inhibitors of human tyrosyl-DNA phosphodiesterase 1 (TDP1): qHTS in cells in absence of CPT | DT40 Tdp1-/- hTDP1 cells, no CPT, ATP luminescence, 48 h | Potency, µM (titrated, usually from 46.2 µM), for inactives: at the top dose activity change, negative = growth inhibition, hits mostly inhibitors | 420,000 compounds, 15% hits; further: on the % scale 0 is the no-effect control and ±100 the full control effect; nearly all actives have a fitted effect of over 55% in size
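Chicken DT40 Tdp1-/- cells stably complemented with human TDP1 were seeded at 400 cells/well with DMSO in place of 20 nM camptothecin. After compound pinning, cells grew at least 48 hr at 37 °C; viability read by CellTiter-Glo luminescence.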
HepG2 tox: kills HepG2 cells in TGF-b inhibitor counter-screen | HepG2 CAGA-GFP viability, ATP luminescence, 18 h | 410,000 compounds, 0.76% hits | Potency, µM (highest dose often 46.1 µM), for inactives: top-dose activity change, negative = cytotoxicity, hits mostly cytotoxic
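CellTiter-Glo luminescence gave cytotoxicity after 18 hours at 37 degrees C. The cells were HepG2 CAGA-GFP in 1% FBS DMEM, stimulated with 500 pg/mL TGF-beta after compound addition. %Activity was normalised to no-cell wells (complete cell-killing) and DMSO (no toxicity), and curves were fitted and classified.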
ATXN2 expr inh: ATXN2 expression inhibition; HEK-293 ATXN2-luciferase reporter, luminescence, 24 h; 360,000 compounds, 0.72% hits; AID 1745845; Potency, µM (top dose mostly 57 µM), without a hit: top-dose activity change, negative = inhibition, usual class: inhibitors; further: on the % scale 0 is the no-effect control and ±100 the full control effect; nearly all actives have a fitted effect of over 55% in size
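qHTS (up to 57 uM final) was run with 24 h compound exposure of reporter cells at 37 °C. Each well was multiplexed: SteadyGlo luminescence measured ATXN2-luciferase expression after a fluorogenic Gly-Phe-AFC viability readout (25 uM final).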
* = called active by the depositor; i = inactive; u = inconclusive; x = no result given; [ ] = dose if it differs, or a comment. Only some compounds are listed: those with a hit (about 17% of all), similar ones and a draw of the others. The call rests on the fitted dose curve; in most records, active means well fitted curve in the direction sought with a large enough effect; inconclusive means small, poorly fitted or top-dose-only effect, or another doubt; inactive means no such curve, though single readings can be large; an effect the other way counts as inactive or inconclusive. Potency means the concentration at half of the fitted maximal effect.

SMILES | TGFb inhibitor | S2 tox | DT40 TDP1 CPT | TDP1 cell noCPT | HepG2 tox | ATXN2 expr inh
COCCn1c(SCC(=O)c2c(C)[nH]c3ccccc23)nc2cc(C(=O)NC(C)C)ccc2c1=O | u | i | 11.6µM* | 16.4µM* | -18.7% | 14.8%
Cc1ccc(CNS(=O)(=O)c2ccc(-n3cccn3)cc2)cc1 | -21.1% | i | u | u | -26.4% | x
COc1ccc(C(=O)NCc2nnc(SCC(=O)Nc3nc4ccccc4s3)o2)cc1 | -10.3% | i | 29.1µM* | u | -6.4% | 11.2%
CCOCCCNC(=O)c1cc2c(=O)n3cccc(C)c3nc2n1C | 0.2% | i | 0.581µM* | 0.82µM* | 3.9% | -12.6%
NC(=O)CN1C(=O)C(O)(CC(=O)/C=C\C=C\c2ccccc2)c2ccccc21 (centres undefined) | 2.3% | i | u | u | -11.8% | 11.5%
CN1CCN(C(=O)c2cc3nc(-c4ccco4)cc(C(F)(F)F)n3n2)CC1 | 14.0% | x | 9.4% | -26.1% | -27.0% | x
CCc1ccc(NC(=O)C2CCCN(c3nnc(C)c4c(C)n(-c5ccccc5)nc34)C2)cc1 (centres undefined) | -0.6% | i | u | 9.2µM* | -1.3% | -7.8%
COCCNC(=O)C1(C)CCN(C(=O)c2ccc3sccc3c2)C1 (centres undefined) | -1.7% | i | 0.1% | 0.4% | -3.2% | 13.4%
COc1ccc(-c2cc(C(F)(F)F)n3ncc(C(=O)N4CCCCC4c4cccnc4)c3n2)cc1 (centres undefined) | -9.7% | x | 16.4µM* | u | 2.6% | -31.6%
Cc1nc2c3cccnc3nn2c(C)c1CCC(=O)NCc1ccccc1 | 1.1% | i | -17.4% | -16.6% | -7.6% | 5.9%
Cc1ccc(NC(=O)c2ccc3nc[nH]c3c2)nc1 | -1.5% | i | 23.1µM* | 18.4µM* | -6.5% | -19.7%
NNC(=O)CN1C(c2ccccc2Br)=Nc2ccc(Br)cc2C1c1ccccc1 (centres undefined) | -8.3% | u | u | 16.4µM* | -0.1% | -22.0%
Cc1noc(C)c1S(=O)(=O)N1CCC(C(N)=O)CC1 | -0.2% | i | -5.9% | 44.1% | -3.9% | -8.0%
CCOc1ccc(C(=O)NC(=S)Nc2cccc(S(=O)(=O)NC3=NCCC3)c2)cc1 | -26.6% | i | 0.82µM* | 0.82µM* | 8.6% | x
CCN(CC)CCOc1ccc(Br)cc1 | 2.5% | i | -9.0% | -19.4% | -3.2% | -10.5%
C[C@@H]1CC=C[C@H]2[C@H]1C(=O)N(Cc1ccccc1)[C@H]2c1ccc2ccccc2c1 | u | i | u | u | -22.4% | -11.6%
COCOCCn1cc(CN2CCS(=O)(=O)N(Cc3ccc(-c4ccc(Cl)nc4)cc3)C(C)C2=O)nn1 (centres undefined) | 1.9% | i | -22.4% | u | -9.3% | -14.3%
Cc1cc(C)n(CCC(=O)N=Nc2c(O)[nH]c3ccc(Br)cc23)n1 | -19.6% | i | u | u | -19.2% | -19.2%
CC(O)CNCCCOc1ccc(Cl)cc1C(C)(C)C (centres undefined) | u | u | 13µM* | 13µM* | -99.1% | 33.6µM*
CC(C)(C)NC(=S)N1CCC2CC1c1cc(-c3ccc4c(c3)OCO4)ccc12 (centres undefined) | -2.7% | i | u | u | -1.5% | -3.2%
CCCn1c(=O)n(C)c(=O)c2c(SCC(=O)Nc3cc(C)on3)nc(C(C)(C)C)nc21 | 17.8µM* | u | u | u | -88.8% | -27.3%
COc1ccc(OC)c(NC(=O)CSc2cn(CC(=O)N3CCCCCC3)c3ccccc23)c1 | u | x | u | 20.6µM* | -30.4% | x
Cc1ccc(OCc2cc(C(=O)N(C)Cc3cnc4ccccn34)no2)cc1C | -15.2% | i | 14.6µM* | 11.6µM* | -26.4% | u
COc1ccccc1CNc1ccc(-c2nc(C)no2)cc1[N+](=O)[O-] | -2.1% | u | 7.31µM* | 7.31µM* | 6.8% | 15.9%
COc1ccc(/C=C/C(=O)c2ccc(NC(=O)c3cccs3)cc2)cc1OC | 0.0% | i | 18.4µM* | 23.1µM* | -41.1% | 18.1%
SMILES | TGFb inhibitor | S2 tox | DT40 TDP1 CPT | TDP1 cell noCPT | HepG2 tox | ATXN2 expr inh
Cc1ccc2nc(-c3ccc(Cl)cc3)c(Cc3ccccn3)n2c1 | x | i | 18.4µM* | 16.4µM* | x | 32.7%
CC1CCCCN1CCCNc1ccc(C(CC(N)=O)NC(=O)Cc2cccc3ccccc23)cc1[N+](=O)[O-] (centres undefined) | 19.6% | i | 9.4% | -1.1% | 30.8% | 11.1%
COc1cc(N)c(NC(=O)/C=C/c2nc3cc(OC)c(OC)cc3[nH]2)cc1OC | 12.0% | x | -25.8% | -4.9% | -1.8% | x
O=C(NCc1ccc2c(c1)OCO2)Nc1ccc([N+](=O)[O-])cc1 | -15.8% | i | 20.6µM* | 4.11µM* | -10.1% | -18.2%
Cc1cc(C(=O)COC(=O)c2cccc(S(=O)(=O)N(C)C)c2)c(C)n1CC1CCCO1 (centres undefined) | 2.4% | i | 16.4µM* | u | 1.5% | 39.2%
Cc1noc2ncnc(N3CCCC(C(=O)NCCC(C)C)C3)c12 (centres undefined) | u | i | 8.2µM* | 7.31µM* | -17.6% | -8.1%
Nc1ccn([C@@H]2O[C@H](C(=O)NCc3ccc4c(c3)OCO4)[C@@H](O)[C@H]2O)c(=O)n1 | -10.9% | i | 1.6% | -12.6% | -35.1% | 7.5%
CCC(C)N1CC23C=CC(O2)C(C(=O)OCc2ccccc2)C3C1=O (centres undefined) | 0.6% | i | -0.1% | -7.4% | -9.2% | -19.1%
Cn1c(N)c(C(=O)COC(=O)Cc2ccc(Cl)c(Cl)c2)c(=O)n(C)c1=O | 6.6% | i | -14.9% | u | 5.1% | x
CN(CC(=O)Nc1cccc(F)c1)C(=O)C1CCC(C(=O)N(C)CC(=O)Nc2cccc(F)c2)CC1 (centres undefined) | -1.3% | i | -1.6% | -10.1% | -2.5% | -6.3%
O=C(c1ccc2c(=O)n(CCc3ccccc3)c(=O)[nH]c2c1)N1CCN(c2ccc(F)cc2)CC1 | u | i | 11.6µM* | 13µM* | -12.5% | -3.6%
ClC1=CN(C2=NCCC2)CC1 | -4.0% | i | 0.4% | -6.1% | -0.5% | 17.0%
COc1ccc(-c2nnc(Nc3ccc(OCC(N)=O)cc3)c3ccccc23)cc1 | -10.9% | i | -25.8% | u | -21.0% | -12.1%
Cc1ccc(NC(=O)CSc2nnc(Cc3csc(C)n3)o2)c(C)c1 | -0.1% | i | 7.6% | -10.7% | 3.7% | -16.0%
c1ccc(Cn2ncc3c(Nc4ccccc4)ncnc32)cc1 | 5.3% | i | u | -27.4% | -36.8% | x
CN(C)c1ccc(-c2sc(Nc3ccccc3)n[n+]2-c2ccc(F)cc2)cc1 | -4.6% | i | u | u | -19.9% | 9.8%
